Sampled rows, rich in hits. Any-hit rate of the full collection: about 10%.
BAZ2B block = blocks human BAZ2B | Q9UIF8 | AlphaScreen BAZ2B-H3K14Ac peptide displacement | Potency, µM (top dose mostly 114 µM), for the others: at the highest dose activity change, negative = inhibition, actives largely listed as inhibitors | hit rate 4.4% among 360,000 | AID 504333; also: % is scaled to controls: 0 for no effect and ±100 for the full control effect; nearly all actives have a fitted effect of over 60% in size
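AlphaScreen luminescence quantifies BAZ2B engagement of H3K14Ac peptide; the protein and biotinylated peptide are both at 50 nM final, buffer PBS pH 7.4 with 0.01% Tween-20, all steps at room temperature.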
JMJD2A Tudor = inhibitors of human JMJD2A Tudor domain. Potency, µM (top dose mostly 114 µM), for the others: top-dose activity change, negative = inhibition, hits mostly inhibitors. AID 504339. AlphaScreen JMJD2A-Tudor / H3K4me3 peptide binding. hit rate 4.4% among 390,000. O75164; also: % is scaled to controls: 0 for no effect and ±100 for the full control effect; nearly all actives have a fitted effect of over 50% in size
GLS inh = glutaminase GLS (human) inhibition. GLS enzymatic activity, qHTS titration. O94925. Potency, µM (series often up to 45.5 µM), without a hit: at the highest dose activity change, negative = inhibition, most hits filed as inhibitors. hit rate 0.21% among 410,000; also: % is scaled to controls: 0 for no effect and ±100 for the full control effect
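Assay buffer: 45 mM KH2PO4 pH 8.2, 0.02% Tween-20. hKGA acts on L-glutamine (1 mM solution added); product glutamate is reported by an oxidase/peroxidase Amplex Red coupling, with fluorescence taken at baseline and 30 min.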
HP1b chromo inh = blocks HP1-beta chromodomain binding to methylated histone tails | P83916 | AlphaScreen HP1-beta / biotin-H3K9me3 peptide binding | Potency, µM (series often up to 114 µM), for the others: top-dose activity change, negative = inhibition, actives largely listed as inhibitors | hit rate 0.56% among 390,000 | AID 540317; also: nearly all actives have a fitted effect of over 70% in size
Target sequence (P83916 whole entry, looked up): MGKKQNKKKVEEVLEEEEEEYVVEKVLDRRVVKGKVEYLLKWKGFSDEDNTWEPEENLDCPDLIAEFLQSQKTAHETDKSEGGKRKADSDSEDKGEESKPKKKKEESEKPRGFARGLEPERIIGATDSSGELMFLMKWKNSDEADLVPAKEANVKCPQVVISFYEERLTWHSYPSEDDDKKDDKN
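AlphaScreen: HP1-beta (50 nM) preformed 30 min with biotin-H3(1-18)K9me3 peptide (50 nM) in PBS pH 7.4, 0.01% Tween-20. Compound added for 30 min at RT, then streptavidin donor/nickel chelate acceptor beads (10 ug/mL) for 30 min.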
G9a inh = blocks human histone lysine methyltransferase G9a | G9a H3K9 monomethylation, AlphaScreen, 2 h | Potency, µM (highest dose often 102 µM), without a hit: top-dose activity, negative = inhibition, actives largely listed as inhibitors | Q96KQ7 | AID 504332 | hit rate 8.8% among 350,000; also: % is scaled to controls: 0 for no effect and ±100 for the full control effect; nearly all actives have a fitted effect of over 75% in size
Target sequence (Q96KQ7 913-1193 limits assumed): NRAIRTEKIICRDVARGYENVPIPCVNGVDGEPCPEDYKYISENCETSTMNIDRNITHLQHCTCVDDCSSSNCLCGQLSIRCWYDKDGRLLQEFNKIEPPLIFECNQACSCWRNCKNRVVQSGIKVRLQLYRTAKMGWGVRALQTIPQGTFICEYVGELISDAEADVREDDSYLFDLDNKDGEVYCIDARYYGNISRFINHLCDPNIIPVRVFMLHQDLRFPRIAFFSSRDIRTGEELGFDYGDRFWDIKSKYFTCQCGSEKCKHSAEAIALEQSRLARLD
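Methyltransferase reactions run at room temperature for 2 h (20 nM enzyme, 500 nM biotin-H3K9 peptide, 20 uM SAM) after a 15 min compound preincubation; product detected by AlphaScreen beads and anti-H3K9me1 antibody.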
An asterisk follows results filed as active; ? = inconclusive; nt = no result given; ! = a repeat was not active; [ ] = remark or other dose. Calls follow the shape of the dose curve; as a rule, active = well fitted curve in the direction sought with a large enough effect; inconclusive = small, poorly fitted or top-dose-only effect, or another doubt; inactive = no such curve, though single readings can be large; an effect the other way counts as inactive or inconclusive. Potency is read from the fitted curve at half-maximal effect.

SMILES | BAZ2B block | JMJD2A Tudor | GLS inh | HP1b chromo inh | G9a inh
CC[C@H](C)[C@@H](CN[C@H](C)CNC)NCCC(c1ccccc1)c1ccccc1 | -35% | -16% | 2% | 29% | 45µM*
O=C(CSCCO)Nc1ccccc1 | 7% | -10% | 7% | 34% | -49%[59 µM]
C#CCOCCOCCOCCNc1nc(N2CCN(C(=O)C([C@@H](C)O)n3cc([C@@H](N)CCCCN)nn3)CC2)nc(N2CCN(C(=O)[C@H](CO)n3cc([C@@H](N)C(C)C)nn3)CC2)n1 (some centres not stated) | nt | 79µM* | -4% | 25% | nt
O=C1c2ccccc2C(=O)N1CCc1csc(NNc2nc(CCN3C(=O)c4ccccc4C3=O)cs2)n1 | 35µM* | ? | 19% | -12% | ?
Cc1nn(-c2ccc(Cl)cc2)c2[nH]c(CCl)cc(=O)c12 | -31% | 79µM* | -19% | 9% | ?
O=C(CN1CCOCC1)Nc1ccc(Cl)c(Cl)c1 | -35% | 28µM* | -6% | ? | 8.9µM*
CCN(CC)C(C)CN1c2ccccc2Sc2ccccc21 (configuration not stated) | nt | nt | nt | nt | 5µM*!
Cc1ccccc1CSCCNC(=O)CN(c1ccccc1)S(=O)(=O)N(C)C | -7% | 45µM* | -10% | 5% | 8%[59 µM]
Cc1cc(C(=O)CSc2nnc(N)s2)c(C)n1-c1c(C)n(C)n(-c2ccccc2)c1=O | -9% | -24% | 1% | 1% | 50µM*
CCCc1cc(-c2n[nH]c(=S)n2CC(C)C)cs1 | -30% | 79µM* | ? | -2% | 2µM*
OCC(O)CO | nt | nt | -3% | nt | 4%[59 µM]
COCCCNc1ccn2nc(-c3ccc(OCc4ccccc4)cc3)cc2n1 | nt | nt | -10% | nt | nt
CC(=O)c1ccc(NC(=O)CNc2cc(S(=O)(=O)N3CCOCC3)ccc2N2CCCC2)cc1 | -33% | ? | 25% | -16% | 35µM*
N#C/C(=C/c1ccc(N2CCOCC2)o1)c1ccc(Cl)cc1 | 45µM* | 56µM* | -11% | -26% | ?
Oc1ccc(C=Nc2cccc3ccccc23)c(O)c1 | -35%[0.457 µM] | -36% | 17% | -10% | ?
O=C(CSc1nc(-c2cccs2)nc2cc(=O)[nH]n12)Nc1cccc(C(F)(F)F)c1 | 50µM* | -19% | ? | 33% | 53%[59 µM]
COc1ccc(CC(=O)Nc2ccc3nc(Nc4cccc(Cl)c4)cc(C)c3c2)cc1OC | 2% | -7% | -9% | 20% | -3%[59 µM]
CCCCn1nc2cc(C(=O)NC3CCCc4ccccc43)ccc2c1OCC (configuration not stated) | -4% | -12% | -3% | 37% | -1%[12.7 µM]
Cc1cc(NC(=O)CSc2nc3c([nH]c4ccccc43)c(=O)n2-c2ccccc2)no1 | 2% | -6% | 4% | 14%[57 µM] | 14%[59 µM]
C(=C\c1ccco1)/c1ccc2ccccc2n1 | 40µM* | -5% | 1% | ? | nt
Cc1ccc(-c2nn(-c3ccccc3)cc2C(=O)Nc2cccc(S(=O)(=O)NC3=NCCC3)c2)cc1 | nt | nt | 2% | nt | nt
Cc1ccc(NP(=O)(c2ccc(N(C)C)cc2NC(=O)c2cccs2)N2CCOCC2)cc1Cl (configuration not stated) | -36% | ? | -2% | -5% | 79µM*
CC(C)CNC(=O)c1cccc2c(-c3cccnc3)coc12 | nt | nt | 7% | nt | nt
COc1cc(NS(=O)(=O)c2ccc(NC(=O)c3ccc(Cl)cc3Cl)cc2)ncn1 | 4% | -5% | 4% | 38% | 69%
O=c1c(O[C@@H]2O[C@H](CO)[C@@H](O)[C@H](O)[C@H]2O)c(-c2ccc(O)cc2)oc2cc(O)cc(O)c12 | nt | -15% | 10% | 20% | nt
SMILES | BAZ2B block | JMJD2A Tudor | GLS inh | HP1b chromo inh | G9a inh
CCCC(=O)c1cc2c(cc1NC(=O)CC)OCCO2 | 4% | 4% | 2% | 34% | 18%
COc1cccc(/C=C2\SC(=S)N(C(C)C(=O)NC3C=CS(=O)(=O)C3)C2=O)c1 (configuration not stated) | 40µM* | ? | 29% | -19% | ?
CCN(CC)C(=O)c1sc(NC(=O)c2ccncc2)c(C(=O)OC)c1C | 10% | -7% | 1% | -8% | ?
COc1cccc(-c2nn(C)c3sc(C(=O)NCc4ccc(C)o4)cc23)c1 | ? | 50µM* | 11% | -34% | ?
COc1ccccc1N1CCN(Cc2cc(COC(C)C)c3cccnc3c2O)CC1 | 4µM* | 22µM* | 13% | 12% | -50%[59 µM]
COc1ccc(-c2nc(CSCC(=O)N3CCN(c4ccc(OC)cc4)CC3)c(C)o2)cc1 | 35µM* | ? | 4% | -19% | 11µM*
C/C(=N\N=C1\NC(=O)C(Cc2ccccc2)S1)c1ccccc1 (configuration not stated) | ? | 63µM* | 5% | ? | ?
COc1ccc(OC)c(CN2CCN(Cc3cc(OC)c(OC)c(OC)c3)CC2)c1 | 79µM* | 22µM* | -4% | ? | -9%[0.501 µM]
COc1ccccc1C(=O)NCc1ccccc1 | 7% | -15% | -6% | 39% | 6%[59 µM]
COc1ccc(C(=O)Oc2ccc3oc(=O)sc3c2)cc1 | 3% | -5% | -9% | 32% | ?
Oc1ccc(C=NNc2ccccn2)c(O)c1 | nt | 20µM* | 35% | 13% | nt
O=C(O)c1c2c(nc3ccc(S(=O)(=O)N4CCC(C(=O)N5CCCCC5)CC4)cc13)CCCC2 | ? | -17% | -10% | 18% | 50µM*
COc1ccc(S(=O)(=O)N2CCN(C(=O)C3CCCCC3)CC2)cc1 | -1% | -10% | 2% | 38% | 17%
Nc1ccccc1SCC(=O)Nc1ccc(N2CCOCC2)cc1 | -32% | -14% | 49% | 27% | 45µM*
CCOc1cc(CNCc2ccccn2)ccc1OCC(=O)NC1CCCCC1 | 79µM* | 56µM* | 7% | 1% | 3%[12.7 µM]
CCCCN(CC)Cc1ccc(CNC(=S)Nc2ccc(C)cc2Cl)o1 | 4% | -34% | 1% | 3% | 35µM*
O=C(O)c1nc2ccccc2nc1C(=O)O | 79µM* | 20µM* | -11% | -20% | ?
CCc1nc(SCC(=O)Nc2ccc(N(CC)CC)cc2)n[nH]1 | nt | -22% | 0% | 16%[57 µM] | nt
Cc1cccc(N2CCN(S(=O)(=O)c3ccc4[nH]c(=O)ccc4c3)CC2)c1C | -3% | -8% | -8% | 18% | nt
COc1cc(NC(=O)c2cc3c(=O)n(C)c4ccccc4c3n2C)cc(OC)c1OC | 0% | -9% | -14% | 55% | 16%
CCOC(=O)c1c(-c2ccccc2)csc1NC(=O)c1cc(-c2cccc(OC)c2)on1 | -2% | 6% | -10% | -20% | 4µM*
CN(CCOc1ccccc1Cl)Cc1ccccc1 | 56µM* | 22µM* | 1% | ? | 10µM*
COc1ccc(CN(C)C(=O)CSc2nnc(C3CC3)n2C2CC2)cc1 | 15% | -2% | 6% | 20% | ?

Screening results as filed in PubChem.
